Rows were chosen to be rich in hits. Some 2.8% of all compounds tested hit in one or more screens of this group.
IP6K1 inhibitor: Primary qHTS assay for small molecule inhibitors of Inositol hexaphosphate kinase 1 (IP6K1) | Inositol hexakisphosphate kinase 1 (Homo sapiens), Q92551 | IP6K1 kinase, ADP-Glo luminescence, 2 h; hits give low values | activity change, % (series mostly up to about 58 µM) | 140,000 tested, 0.81% active | AID 1645851, 2021; in the data active = activity change below about -25%; also: % is scaled to controls: 0 for no effect and ±100 for the full control effect
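ADP-Glo luminescence measures ADP made by human IP6K1 during a 2 h RT reaction with ATP/IP6 (mix at 1.3 mM/130 uM); top library doses 57.5 and 19.1 uM final.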
KDM5B inh: Primary screen for KDM5B Histone Demethylases FDH-coupled qHTS; Lysine-specific demethylase 5B (Homo sapiens), Q9UGL1; KDM5B demethylase, FDH-coupled NADH fluorescence (FDH is formaldehyde dehydrogenase); Potency, µM (doses to about 57.7 µM), most hits filed as inhibitors; 220,000 tested, 2.6% active; active = well fitted inhibition curve with a large enough effect; inconclusive = small, poorly fitted or top-dose-only effect; inactive = no such curve, though single readings can be large or run the other way; also: potency is read from the fitted curve at half-maximal effect; 0% is about no effect; nearly all actives have a fitted effect of over 70% in size
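Compound dilutions met 200 nM (final) KDM5BΔAP for 10 min at room temperature before substrate addition. The substrate mix held 12.5 µM H3K4me3 with cofactors 25 µM α-ketoglutarate and 50 µM Fe²⁺. NADH signal gain over 30 min defined activity.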
Numbers without * were called inactive; i = inactive; ? = inconclusive; nt = no result shown.

SMILES	IP6K1 inhibitor	KDM5B inh
COc1ccccc1C1CC(c2ccccc2NS(C)(=O)=O)=NN1C(=O)c1ccco1 (centres undefined)	nt	i
COc1ccc(-c2ccc3nnc(CNC(=O)c4cccc(OC)c4)n3n2)cc1	13.6	28.2µM*
O=C(Nc1cccc(Cl)c1)c1ccc2nc(-c3ccncc3)oc2c1	14.9	nt
CO[C@H]1C(=O)N(C(C)C)[C@H]1C1CCN(Cc2cn[nH]c2-c2ccccc2)CC1	6.9	nt
CN(C)Cc1cccc(-c2cc3c(ccn3Cc3ccncc3)c(N3CCOCC3)n2)c1	1.2	39.8µM*
O=C(O)c1ccc(-c2ncc3cnc(-c4ccccc4)cn23)cc1	-1.3	?
Cc1ccc2c(C(=O)N3CCOCC3)cnn2c1	-11.2	31.6µM*
Cc1noc(C)c1[S+](=O)([O-])N1CCCC(c2nn(-c3ccccn3)c(=O)[nH]2)C1 (centres undefined)	1.0	nt
CCN(CC)C(=O)c1ccc(-c2nnc3ccc(NC(=O)C4CC4)cn23)cc1	-6.7	22.4µM*
C=CCN(Cc1cccs1)C(=O)c1ccncc1	nt	i
Cc1ccc(C(=O)N2CCN(Cc3ccccc3-c3ccc(C)c(Cl)c3)CC2)cc1	-10.5	nt
CCc1noc(-c2cccn3c(CNC(=O)c4ccc(C)c(F)c4)nnc23)n1	4.3	?
O=C(c1ccc(C(F)(F)F)cc1)N1CCc2nc(C3CC3)nc(-c3ccc(O)cc3)c2C1	8.8	nt
COc1ccc(C(=O)NCCn2ccn3nc(-c4ccc(C)c(C)c4)cc3c2=O)cc1	-2.0	17.8µM*
Cc1ccc(-c2cc3c(=O)n(CCNC(=O)c4nn(C)c5ccccc45)ccn3n2)c(C)c1	0.3	28.2µM*
CCN(CC)Cc1ccc2c(c1)CN(C(=O)COCCOC)CCO2	-3.0	nt
O=c1oc2ccc(Br)cc2cc1-c1csc(Nc2c(F)cccc2F)n1	nt	i
c1cnc2nc(-c3ccncc3)[nH]c2c1	0.0	31.6µM*
CN(Cc1cccnc1)C(=O)c1n[nH]c2c1CN(Cc1cccnc1)CC2	10.2	25.1µM*
COc1ccccc1NC(=O)C(C)OC(=O)c1ccc2ccccc2n1 (centres undefined)	nt	i
Cc1ccc(NC(=O)c2ccc(CN3CC[C@H](N(C)C)C3)c(C(F)(F)F)c2)cc1Nc1nccc(-c2cncnc2)n1	5.9	nt
COc1ccc(CNC(=O)c2cc(-c3ccccc3C(F)(F)F)nc3[nH]ncc23)cc1OC	20.5	nt
CCOC(=O)c1ccccc1NC(=O)Cn1c(N(C)Cc2ccccc2)nc(C)cc1=O	11.6	15.8µM*
CC(C)CNC(=O)c1ccc2c(c1)NC(C)(COCC1CC1)CO2 (centres undefined)	18.5	39.8µM*
Cc1cc(=O)oc2cc(OC(=O)COc3ccc4ccccc4c3)ccc12	nt	i
SMILES	IP6K1 inhibitor	KDM5B inh
COc1ccccc1-c1cc(C(=O)NCCc2ccc(F)cc2)nn2cccc12	-7.7	nt
Cc1nn2c(c1-c1ccccc1-c1ccccc1)N(Cc1ccc(C(=O)O)s1)CCC2	16.9	i
O=C(Nc1ccccc1F)NC1CCN(CCn2nc3n(c2=O)CCCC3)C1 (centres undefined)	1.1	nt
Cn1cccc1C(=O)NCc1nnc2ccc(-c3ccccc3)nn12	2.9	i
Cc1ccccc1C(=O)N1CCC(C(=O)N2CCC(N3CCOCC3=O)CC2)CC1	-12.4	nt
N=C1C(c2nc3ccccc3c(=O)[nH]2)=C(O)CN1c1cccc(Cl)c1Cl	nt	i
Cc1cccc(-c2nc3ccc(C(=O)NCc4ccccc4Cl)cc3o2)n1	16.5	nt
C=C(Cl)COC(=O)c1ccc2[nH]c(C)c(C)c2c1	nt	i
O=C1Nc2ccccc2CC12CCN(Cc1ccc(Cl)cc1)CC2	-3.5	?
O=C(Nc1ccccc1)NC1CCN(c2ccc3nnc(C4CC4)n3n2)C1 (centres undefined)	0.4	nt
CN1CCCCC12Cc1ccccc1CN(C(=O)c1ccccc1)C2 (centres undefined)	-6.1	56.2µM*
FC(F)(F)c1ccccc1N/N=C/c1ccc(Br)cc1	nt	i
C=CCNC(=O)c1ccc(-c2nnc3ccc(NC(=O)C4CCC4)cn23)cc1	-4.6	22.4µM*
CCC(=O)NC[C@H]1Cn2c(-c3ccc4c(c3)OCO4)cnc2CO1	-0.6	?
COc1ccc(C(=O)N[C@@H]2CN(Cc3ccccc3)C[C@H]2CN(C)C)cn1	-16.6	nt
Cn1cc(-c2ccc3ncc(Cc4ccc5ncccc5c4)n3n2)cn1	-13.2	nt
CN(C)C[C@@H]1CN(c2ncccn2)C[C@H]1NS(=O)(=O)c1ccc(C#N)cc1	7.1	?
CC1=C[C@@H](CNS(=O)(=O)c2ccc(Cl)cc2)[C@H](C(C)C)C[C@H]1CC(=O)N1CCOCC1	2.7	?
COCCn1c(=O)c2c(n1Cc1ccccc1)CN(Cc1cccnc1OC)CC2	1.6	35.5µM*
Cc1nn2c(=O)cc(CN3CCN(c4ncccn4)CC3)nc2s1	nt	i
O=C(c1ccncc1)N1CCN(Cc2ccccc2-c2ccccc2F)CC1	-0.5	nt
COc1ccc(Nc2ncc(-c3ccccc3OC)c3c2OCC3)cc1	-8.0	35.5µM*
Cc1ccc(CNC(=O)c2cc(NC(=O)C(C)C)cc3nc(C)ccc23)cc1	11.7	?
CN(c1ccccc1)c1cc(=O)c2ccnc(-c3ccnn3C)c2o1	-4.1	?
O=C(c1cccc2[nH]ccc12)N1CC(Oc2ccc(-c3nc(-c4ccccc4)no3)cc2)C1	3.8	11.2µM*
SMILES	IP6K1 inhibitor	KDM5B inh
COCCn1ccc2c(C3=CCOCC3)nc(-c3cccc(NC(C)=O)c3)cc21	-12.5	35.5µM*
CC(C)n1nc(OC(C)(C)C(=O)Nc2ccccc2)c2cc(CN3CCOCC3)ccc21	-11.5	?
CC(C)(C)C(=O)Nc1ccc2oc(-c3ccccc3)cc(=O)c2c1	nt	i
CCCCCNC(=O)c1ccc(-c2ccc(OC)nn2)cc1	1.7	nt
COC(=O)NC1CCN(c2nccc(Nc3ccccc3OC)n2)CC1	-5.8	nt
COCCN1CC(C(=O)N2CCN(c3ncccc3C#N)CC2)CCC1=O (centres undefined)	4.5	31.6µM*
O=C(NC1CCN(c2ccc3nnc(C4CC4)n3n2)C1)c1ccccn1 (centres undefined)	12.8	nt
CCC(C)C(=O)Nc1c(C(=O)OC)n(CC2CCCO2)c2ncc(NC(C)CO)cc12 (centres undefined)	11.9	28.2µM*
Cc1ccccc1C(=O)NC1CCN(c2ccnc3ccnn23)C1 (centres undefined)	7.2	nt
Cc1nc(-c2ccc(Cl)cc2)n(CC(=O)Nc2cccc(C(F)(F)F)c2)c(=O)c1CCO	-0.3	i
Cc1cc2c(-c3ccc(CO)cc3)nc(-c3c(C)noc3C)cc2[nH]1	-13.6	i

Screening data deposited in PubChem BioAssay by National Center for Advancing Translational Sciences (NCATS).
